Sampled rows, rich in hits. Any-hit rate of the full collection: about 8.7%.
G9a block – qHTS Assay for Inhibitors of Histone Lysine Methyltransferase G9a; Histone-lysine N-methyltransferase EHMT2 (Homo sapiens), Q96KQ7; G9a H3K9 monomethylation, AlphaScreen, 2 h; Potency, µM (highest dose often 102 µM), for the others: at the top dose activity, negative = inhibition, actives largely listed as inhibitors; actives 8.8% (n = 350,000); AID 504332, 2011; note: % is set by controls: 0 for no effect and ±100 for the full control effect; nearly all actives have a fitted effect of over 75% in size
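Compounds were preincubated with 20 nM G9a for 15 min, after which biotinylated H3K9 peptide (500 nM) and SAM (20 uM) started a 2 h room-temperature reaction. Monomethylated product was quantified by antibody-based AlphaScreen chemiluminescence.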
Sfp PPTase inh – qHTS Assay for Inhibitors of Bacillus subtilis Sfp phosphopantetheinyl transferase (PPTase); 4'-phosphopantetheinyl transferase ffp (Bacillus subtilis), Q9F4F7; Biochemical Sfp PPTase activity, qHTS; Potency, µM, for inactives: largest response in the series, negative = inhibition, hits mostly inhibitors; actives 3.5% (n = 310,000); AID 1490, 2009;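 note: the enzyme is Sfp with the accession as filed and its product quenches rhodamine fluorescence; 0% = enzyme reaction without inhibitor and -100% = no enzyme wells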
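Fluorescence-quenching assay: 15 nM Sfp-PPTase preincubated 15 min at room temperature with compound, then 5 uM rhodamine-CoA and 12.5 uM BHQ-2-labelled YbbR peptide added. Fluorescence (ex 525/em 598 nm) read at start and after 30 min; difference gives rate.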
HP1b binding inh – HTS for Inhibitors of HP1-beta Chromodomain Interactions with Methylated Histone Tails. Potency, µM (titrated, usually from 114 µM), for inactives: at the top dose activity change, negative = inhibition, hits mostly inhibitors. AID 540317, 2011. AlphaScreen HP1-beta / biotin-H3K9me3 peptide binding. actives 0.56% (n = 390,000); note: nearly all actives have a fitted effect of over 70% in size
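AlphaScreen: HP1-beta (50 nM) preformed 30 min with biotin-H3(1-18)K9me3 peptide (50 nM) in PBS pH 7.4, 0.01% Tween-20. Compound added for 30 min at RT, then streptavidin donor/nickel chelate acceptor beads (10 ug/mL) for 30 min.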
BAZ2B block – qHTS Assay for Inhibitors of BAZ2B | AlphaScreen BAZ2B-H3K14Ac peptide displacement | Potency, µM (titrated, usually from 114 µM), without a hit: top-dose activity change, negative = inhibition, usual class: inhibitors | actives 4.4% (n = 360,000); note: % is set by controls: 0 for no effect and ±100 for the full control effect; nearly all actives have a fitted effect of over 60% in size
Target sequence (Q9UIF8 whole entry, looked up): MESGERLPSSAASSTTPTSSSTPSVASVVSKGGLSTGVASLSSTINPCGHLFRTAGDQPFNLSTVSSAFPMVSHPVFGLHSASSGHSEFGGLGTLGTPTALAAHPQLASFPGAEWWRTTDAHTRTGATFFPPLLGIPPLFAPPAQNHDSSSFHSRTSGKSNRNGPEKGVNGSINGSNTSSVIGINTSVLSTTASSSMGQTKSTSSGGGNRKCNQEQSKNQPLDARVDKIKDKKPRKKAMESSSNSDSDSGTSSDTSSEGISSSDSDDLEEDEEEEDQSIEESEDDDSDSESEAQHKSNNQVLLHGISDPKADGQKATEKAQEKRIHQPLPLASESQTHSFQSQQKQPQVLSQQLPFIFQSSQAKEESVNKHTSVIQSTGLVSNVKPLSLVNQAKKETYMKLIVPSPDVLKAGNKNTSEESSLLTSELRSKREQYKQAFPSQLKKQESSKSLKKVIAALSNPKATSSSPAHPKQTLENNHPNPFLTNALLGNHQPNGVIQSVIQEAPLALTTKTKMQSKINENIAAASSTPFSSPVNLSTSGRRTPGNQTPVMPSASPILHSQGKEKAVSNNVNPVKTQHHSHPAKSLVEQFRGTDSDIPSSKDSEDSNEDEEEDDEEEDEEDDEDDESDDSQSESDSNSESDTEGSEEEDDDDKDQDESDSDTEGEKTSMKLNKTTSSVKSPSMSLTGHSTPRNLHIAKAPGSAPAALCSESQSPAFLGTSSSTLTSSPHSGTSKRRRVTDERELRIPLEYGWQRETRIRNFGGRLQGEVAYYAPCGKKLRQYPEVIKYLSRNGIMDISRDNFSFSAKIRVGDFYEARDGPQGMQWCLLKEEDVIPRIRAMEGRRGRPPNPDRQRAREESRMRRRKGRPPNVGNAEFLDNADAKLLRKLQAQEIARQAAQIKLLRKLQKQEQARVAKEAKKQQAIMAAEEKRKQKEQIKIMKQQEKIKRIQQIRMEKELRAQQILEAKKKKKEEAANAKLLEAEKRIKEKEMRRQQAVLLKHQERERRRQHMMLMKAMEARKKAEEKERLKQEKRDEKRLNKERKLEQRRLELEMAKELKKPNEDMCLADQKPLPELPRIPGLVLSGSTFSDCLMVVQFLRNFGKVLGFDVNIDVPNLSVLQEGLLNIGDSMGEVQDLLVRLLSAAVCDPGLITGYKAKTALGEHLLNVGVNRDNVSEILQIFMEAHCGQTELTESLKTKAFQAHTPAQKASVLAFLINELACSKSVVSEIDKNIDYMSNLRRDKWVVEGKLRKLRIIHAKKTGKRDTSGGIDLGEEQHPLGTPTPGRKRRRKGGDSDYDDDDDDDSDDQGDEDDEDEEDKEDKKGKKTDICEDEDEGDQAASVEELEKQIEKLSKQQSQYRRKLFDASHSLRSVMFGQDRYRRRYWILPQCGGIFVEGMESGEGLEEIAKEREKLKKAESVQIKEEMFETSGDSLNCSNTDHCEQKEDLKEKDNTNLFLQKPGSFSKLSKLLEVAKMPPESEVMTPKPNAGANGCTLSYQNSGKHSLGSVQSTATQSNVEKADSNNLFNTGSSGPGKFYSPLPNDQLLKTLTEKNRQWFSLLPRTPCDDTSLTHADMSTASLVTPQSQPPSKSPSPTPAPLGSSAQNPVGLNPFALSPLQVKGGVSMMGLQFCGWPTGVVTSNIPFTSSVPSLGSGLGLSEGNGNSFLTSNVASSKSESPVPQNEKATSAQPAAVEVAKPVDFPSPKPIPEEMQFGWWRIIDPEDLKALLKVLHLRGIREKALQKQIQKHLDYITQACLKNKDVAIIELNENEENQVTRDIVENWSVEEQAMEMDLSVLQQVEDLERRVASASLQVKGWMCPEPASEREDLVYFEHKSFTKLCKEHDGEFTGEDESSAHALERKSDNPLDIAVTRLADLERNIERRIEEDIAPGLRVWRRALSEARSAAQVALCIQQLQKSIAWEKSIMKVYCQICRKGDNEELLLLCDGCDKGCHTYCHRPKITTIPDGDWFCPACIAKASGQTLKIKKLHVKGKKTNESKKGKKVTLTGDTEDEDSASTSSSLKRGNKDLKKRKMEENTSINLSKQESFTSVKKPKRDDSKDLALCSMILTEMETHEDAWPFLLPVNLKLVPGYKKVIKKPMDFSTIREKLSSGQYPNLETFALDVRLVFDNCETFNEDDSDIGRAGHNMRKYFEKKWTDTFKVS
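Complex of BAZ2B and biotin-H3K14Ac (50 nM apiece) forms over 30 min at RT, then faces library compounds up to 110 uM for another 30 min; AlphaScreen beads added, 20 min dark incubation, luminescence read.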
ALOX12 inh – Primary qHTS assay for inhibitors of human arachidonate 12S-lipoxygenase (ALOX12): Round 2; purified 12hLO, xylenol orange hydroperoxide absorbance; Potency, µM (doses to about 108 µM), inactives show at the top dose activity change, negative = inhibition, hits mostly inhibitors; actives 1.1% (n = 580,000); AID 1671190, 2021; note: % is set by controls: 0 for no effect and ±100 for the full control effect
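Purified human 12hLO at 150 nM in 25 mM Hepes, 0.01% Triton X-100, pH 7.0, preincubated 15 min at room temperature with compound. Reaction started with 40 uM arachidonic acid, 30 min at room temperature. Hydroperoxide measured by Fe-xylenol orange, 573/405 nm absorbance ratio.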
JMJD2A Tudor inh – qHTS Assay for Inhibitors of JMJD2A-Tudor Domain. Lysine-specific demethylase 4A (Homo sapiens), O75164. AlphaScreen JMJD2A-Tudor / H3K4me3 peptide binding. Potency, µM (series often up to 114 µM), inactives show top-dose activity change, negative = inhibition, usual class: inhibitors. actives 4.4% (n = 390,000). AID 504339, 2011; note: % is set by controls: 0 for no effect and ±100 for the full control effect; nearly all actives have a fitted effect of over 50% in size
The depositor's hits bear a star; ? = inconclusive; · = not tested or not shown; [ ] = another dose, or the depositor's remark. Calls come from the whole dose curve; as a rule, active = well fitted curve in the direction sought with a large enough effect; inconclusive = small, poorly fitted or top-dose-only effect, or another doubt; inactive = no such curve, though single readings can be large; an effect the other way counts as inactive or inconclusive. Potency is the fitted concentration of half-maximal effect.

SMILES	G9a block	Sfp PPTase inh	HP1b binding inh	BAZ2B block	ALOX12 inh	JMJD2A Tudor inh
Cc1cc(-n2c(C)cc(C(=S)N3CCOCC3)c2C)ccc1Br	12.6µM*	-26.9%	?	44.7µM*	-29.2%	?
CCCCCCCCCCCCCCCCn1cc[n+](CC(C)=O)c1	-8.3%[59 µM]	35.5µM*	27.7%	-8.7%	·	-1.0%
COc1cccc(CCC(=O)Nc2ccc(-c3nnc4n3CCCC4)cc2)c1	·	·	·	·	46.1%	·
O=C(O)c1ccc(NS(=O)(=O)c2ccc3c(c2)C(=O)c2ccccc2C3=O)cc1	44.7µM*	-7.9%	23.9%	-35.3%	-14.8%	-19.6%
Nc1ccc(N2CCN(c3ccc(Cl)c(Cl)c3)CC2)cc1	?	-15.7%	17.8µM*	14.1µM*	?	44.7µM*
COc1ccc2c(c1)S/C(=C\C(=O)c1ccncc1)N2C	?	8.91µM*	41.2%	·	44.7µM*	0.6%
Cc1cc(C(=O)N/N=C/c2ccc(Br)o2)n[nH]1	-8.0%	10.8%	34.4%	-14.6%	-0.8%	-11.4%
O=c1c2c3c(sc2nc2n1CCCCC2)CCCC3	?	31.6µM*	-30.6%	·	-28.5%	?
CCC(=O)N(C1CCOCC1)C1CCN(Cc2cc(OC)cc(OC)c2)CC1	·	·	·	·	46.5%	·
CC(C)=CCOc1ccc2ccc(=O)oc2c1	6.9%[12.7 µM]	3.4%	49.5%	10.1%	16.5%	4.1%
O=[N+]([O-])c1cc(Br)c(Nc2ccccc2)c([N+](=O)[O-])c1	39.8µM*	-7.6%	?	14.1µM*	0.0%	20µM*
CC1=CC(C)(C)n2c(O)c(N=NC(N)=S)c3c(C)ccc1c32	-2.3%	16.8%	5.0%	-7.5%	-27.9%	-25.8%
Cc1noc(-c2ccc3c(c2)OCO3)c1C(=O)NCCCCc1ccccc1	·	·	·	·	8.3%	·
O=C(NCC(c1cccs1)N1CCCC1)c1cc(=O)c2ccc(Br)cc2o1 (centres undefined)	·	·	·	·	-11.5%	·
O=C(Nc1ccn(CCCNCC(c2ccccc2)c2ccccc2)c(=O)n1)OCc1ccccc1	·	·	·	·	37.7%	·
Cc1ccc(-c2ccc(CCC(=O)O)n2NC(=O)c2cccs2)cc1	?	12.3%	9.5%	11.2µM*	120.6%	-15.8%
CCc1ccccc1NC(=S)N(Cc1cccc(C)c1)c1cccnc1	-18.3%	7.0%	12.6%	-20.2%	0.9%	-23.7%
COCCn1c(SCc2ccc(Cl)cc2)nc2c1c(=O)[nH]c(=O)n2C	·	·	2.1%	·	0.0%	-4.0%
COc1cccc(C(=O)COC(=O)c2ccc3c(c2)OCO3)c1	·	·	·	·	-12.7%	·
O=C(COC(=O)[C@@H]1CC(O)CN1S(=O)(=O)c1ccc([N+](=O)[O-])cc1)NC12CC3CC(CC(C3)C1)C2 (some centres undefined)	20µM*	6.9%	12.7%	-5.7%	-12.9%	-7.7%
COc1ccc(N2CCN(C(=O)C(C)(C)Oc3ccc(Cl)cc3)CC2)cc1	7.94µM*	?	?	39.8µM*	-58.3%	50.1µM*
CNc1c(NC(=O)NCC(C)C)c(=O)oc2ccccc12	·	·	·	·	-13.7%	·
Cc1ccnc(NCc2ccc(Cl)cc2)c1	-9.5%	6.7%	27.1%	4.9%	?	-0.7%
CN1CCN(S(=O)(=O)c2ccc(N3CCN(c4ccc(O)cc4)CC3)c([N+](=O)[O-])c2)CC1	7.94µM*	·	70.8µM*	?	?	31.6µM*
COC(=O)c1c(NC(NC(=O)CC(C)C)C(Cl)(Cl)Cl)sc2c1CCC2 (centres undefined)	8.4%[59 µM]	-12.0%	-13.8%	-4.1%	-14.3%	-18.4%
SMILES	G9a block	Sfp PPTase inh	HP1b binding inh	BAZ2B block	ALOX12 inh	JMJD2A Tudor inh
COc1ccc(-c2csc(Nc3ccccc3)[n+]2CC(O)c2ccc([N+](=O)[O-])cc2)cc1 (centres undefined)	14.1µM*	-6.8%	?	?	?	?
Clc1ccc(Nc2nc(-c3cccnc3)cs2)cc1	?	79.4µM*	25.7%	-30.6%	?	-13.3%
CCCNC(=O)N[C@H]1C[C@@](O)(C(=O)N[C@H](C)C(N)=O)C[C@@H](O)[C@@H]1O	·	·	·	·	7.9%[176 µM]	·
O=S(=O)(Nc1c(Br)cc(Br)c2cccnc12)C1CC1	·	·	19.8%	·	·	25.1µM*
CCOC(=O)N1CCC(N2C(=O)c3ccccc3C2Nc2ccc(S(=O)(=O)N3CCCCC3)cc2)CC1 (centres undefined)	39.8µM*	-11.7%	·	-5.9%	·	·
CCOc1ccc(CC(=O)NCc2nnc3ccc(-c4ccccc4)nn23)cc1	·	·	·	·	8.0%	·
c1cc(CNC2CCCC2)cs1	·	·	·	·	-17.9%	·
CNCCCOc1ccc2c(c1)CCC2	50.1µM*	-6.4%	-36.6%	50.1µM*	-42.0%	22.4µM*
Cc1ccccc1C(OCCN(C(C)C)C(C)C)c1ccccc1 (centres undefined)	28.2µM*	-8.8%	?	?	-16.3%	0.891µM*
CN(C)c1ccc(C(CNC(=O)c2ccccc2Cl)N2CCc3ccccc32)cc1 (centres undefined)	14.1µM*	·	?	12.6µM*	-25.8%	17.8µM*
Clc1cccc(CN2CCc3c([nH]c4ccccc34)C2)c1Cl	50.1µM*	-15.7%	?	22.4µM*	?	22.4µM*
CC(=O)N1CCC2(CC1)C/C(=N\NC(=S)Nc1ccc(C)cc1)c1cc(O)ccc1O2	39.8µM*	1.0%	-22.9%	?	44.7µM*	?
O=C(COc1ccc(-c2nnc3n2CCCC3)cc1)Nc1ccc(Br)cc1	·	·	·	·	4.5%	·
CCN(CC)Cc1oc(CO)cc(=O)c1O	12.6µM*	-10.7%	?	31.6µM*	31.6µM*	?
COCCOC(=O)c1oc2c(c1C)C(=O)CC(c1ccco1)C2 (centres undefined)	·	·	·	·	-25.9%	·
Nc1nccnc1C(=O)NCC(c1ccccc1)c1ccccc1	·	·	·	·	2.7%	·
CCCCNC(=O)c1ccccc1NC(=O)Cn1cnc2c1c(=O)n(C)c(=O)n2C	·	·	·	·	21.0%	·
C=CCc1cc(Cl)ccc1OCCn1ccnc1	7.08µM*	-26.5%	?	50.1µM*	?	20µM*
CC(C)(C)c1ccc(C(=O)N2C[C@@H](CO)[C@H](c3ccncc3)C2)cc1	·	·	·	·	35.5%	·
CCOC(=O)c1cc2c(=O)n3ccccc3nc2n(Cc2ccco2)c1=NC(=O)c1cc(C)cc(C)c1	-5.3%[59 µM]	·	14.1%	13.3%	?	9.9%
CCOc1cc(/C=C(\C#N)C(N)=O)cc(CSc2ccccc2)c1O	·	-24.5%	·	·	·	·
COc1ccc(C2CC(=O)N3C(=C2C#N)SCC3(O)c2ccccc2)cc1 (centres undefined)	-34.9%[59 µM]	50.1µM*	2.6%	-26.9%	3.2%	?
CCOc1ccc(NC(=O)Cn2cccc2-c2nc(-c3ccccc3)no2)cc1	·	·	·	·	-14.8%	·
CN1CCN(c2ccc(-c3cc4c(ccn4C)c(C(=O)NCc4cccnc4)n3)cc2)CC1	·	·	·	·	-1.4%	·

High-throughput results as filed in PubChem.
